Among the data in PubChem BioAssay (NCI) are growth values, retold here.

Compounds without any hit were thinned out: in the full panel of roughly 83,000, 20% have a hit.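 Negative percent growth values reflect cell death: -40 means 40% of the cells present at the start died, and -100 means all died.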 Unmarked numbers belong to inactive results. Activity calls are given as the source filed them. Rule for the calls: active = growth percent below 10; inactive = the rest.

Some test systems named below: SR leukemia; RPMI-8226 leukemia; OVCAR-8 ovarian; OVCAR-4 ovarian; SK-OV-3 ovarian; IGROV1 ovarian; OVCAR-3 ovarian; HS 578T breast; NCI/ADR-RES ovarian; OVCAR-5 ovarian.
Holding throughout (test): NCI-60 one-dose screen, 48 h (100 = growth as untreated, 0 = no growth, -100 = all killed)
Settings in all cases: 10 µM unless noted

Consider `OCc1cnccc1NCCCCOc1ccc(Oc2ccccc2)cc1`, for which the growth in the experiment on SR leukemia is 31.7%; in the experiment with RPMI-8226 leukemia, 24.7%; in the experiment with OVCAR-8 ovarian, 65.1%; in the experiment with OVCAR-4 ovarian, 63.2%; in the experiment on SK-OV-3 ovarian, 87.2%; with IGROV1 ovarian, 72.7%. For the same compound, the growth was 66.6% in the experiment with OVCAR-3 ovarian, 59.6% in the experiment with HS 578T breast and 65.8% in the experiment with NCI/ADR-RES ovarian.

On to `COc1cc(/C=C\C(=O)O)ccc1OCc1ccccc1`, for which the growth is 97.7% with SR leukemia; 90.2% in the experiment with RPMI-8226 leukemia; 93.7% in the experiment on OVCAR-8 ovarian; 108% with OVCAR-4 ovarian; 102% in the experiment on SK-OV-3 ovarian; 103% with IGROV1 ovarian. For the same compound, the figures for the growth in the experiment with OVCAR-3 ovarian, with HS 578T breast and in the experiment with NCI/ADR-RES ovarian were 104%, 101% and 101%, respectively.

For `Oc1cccc(CCc2ccc(Oc3cc(CCc4cccc(O)c4)cc(O)c3O)cc2)c1`, the growth was 35.9% in the experiment on SR leukemia; 39.5% in the experiment on RPMI-8226 leukemia; 75.3% with OVCAR-8 ovarian; 58.9% in the experiment on OVCAR-4 ovarian; 94.8% in the experiment on SK-OV-3 ovarian; 41.7% in the experiment with IGROV1 ovarian. For the same compound, the growth in the experiment with OVCAR-3 ovarian was 63.8%; in the experiment on HS 578T breast, 84.4%; in the experiment on NCI/ADR-RES ovarian, 82.1%.

Consider `CC[C@]12C=CCN3CC[C@@]4(c5cc(NC(=O)CCC(=O)O[C@H]6CC[C@H]7[C@@H]8CCC9=CC(=O)CC[C@@H]9[C@H]8CC[C@]67C)c(OC)cc5N(C)[C@H]4[C@@](O)(C(=O)OC)[C@@H]1OC(C)=O)[C@@H]32`, for which the growth in the experiment on SR leukemia was 40%; in the experiment with RPMI-8226 leukemia, 54.6%; in the experiment with OVCAR-8 ovarian it was 75.6%; in the experiment on OVCAR-4 ovarian, 67%; with SK-OV-3 ovarian, 104%; with IGROV1 ovarian, 61.6%. Further, the growth with OVCAR-3 ovarian was 80.8%; in the experiment with HS 578T breast it was 73.9%; in the experiment on NCI/ADR-RES ovarian, 80.1%.

Turning to `Cc1nnc2c(Cc3ccccc3)nc3ccccc3n12`, the growth in the experiment with SR leukemia is 94.6%; with RPMI-8226 leukemia it was 93.2%; in the experiment with OVCAR-8 ovarian, 104%; in the experiment on OVCAR-5 ovarian, 90.7%; with SK-OV-3 ovarian, 99.1%; in the experiment with IGROV1 ovarian it was 121%. Besides, the values for the growth in the experiment on OVCAR-3 ovarian, in the experiment with HS 578T breast and with NCI/ADR-RES ovarian were 94%, 104% and 87.4%, respectively.

Consider `COc1cc(C2=NN(C(C)=O)C(c3cc(OC)c(OC)c(OC)c3)C2)ccc1O` (stereo not given), for which the growth with SR leukemia was 15.6%; with RPMI-8226 leukemia, -27.5% (active); in the experiment with OVCAR-5 ovarian, 34%; in the experiment on OVCAR-4 ovarian it was 35.3%; in the experiment with IGROV1 ovarian it was 2.82% (active); with OVCAR-3 ovarian it was -51.9% (active). Moreover, the results for the growth in the experiment with HS 578T breast and with NCI/ADR-RES ovarian were -1.42% (active) and -55.4% (active), respectively.

`C=C1C(=O)O[C@H]2[C@H]1CC/C(COC(=O)NCc1c[nH]c3ccc(Cl)cc13)=C\CC[C@@]1(C)O[C@@H]21`: the growth was 7.4% (active) in the experiment on SR leukemia; -35.5% (active) in the experiment with RPMI-8226 leukemia; -27.7% (active) in the experiment on OVCAR-5 ovarian; -54.7% (active) in the experiment with OVCAR-4 ovarian; 90.5% in the experiment on SK-OV-3 ovarian; -65.8% (active) with IGROV1 ovarian. The values for the growth in the experiment with OVCAR-3 ovarian, with HS 578T breast and in the experiment on NCI/ADR-RES ovarian were -87.2% (active), 25.3% and 48.1%, respectively.

With `Cc1cnc(C(=O)Nc2nc3ccc(S(=O)(=O)Nc4ccc(C(C)(C)C)cc4)cc3[nH]2)cn1`, the growth was 12.3% with SR leukemia; 18.6% in the experiment on RPMI-8226 leukemia; 29.2% in the experiment with OVCAR-8 ovarian; 46.5% in the experiment with OVCAR-4 ovarian; 35.1% with IGROV1 ovarian; -14.3% (active) in the experiment on OVCAR-3 ovarian. Also, the figures for the growth in the experiment on HS 578T breast and in the experiment with NCI/ADR-RES ovarian were 4.25% (active) and 13.8%, respectively.

`CCCOc1ccc(/C=N/Nc2cc(C)nc3ccc(Br)cc23)cc1`: the growth is -1.3% (active) with SR leukemia; 58.9% in the experiment on RPMI-8226 leukemia; 111% in the experiment on OVCAR-5 ovarian; 88.1% in the experiment with OVCAR-4 ovarian; 90.9% in the experiment on SK-OV-3 ovarian; 90.4% in the experiment on IGROV1 ovarian. For the same compound, the figures for the growth with OVCAR-3 ovarian, with HS 578T breast and in the experiment with NCI/ADR-RES ovarian were 99.8%, 106% and 97.2%, respectively.

As to `O=C1Nc2cc(-c3cccc(O)c3)ccc2/C1=C/c1ccc[nH]1`, the growth is 4.14% (active) in the experiment on SR leukemia; -15% (active) with RPMI-8226 leukemia; 19.4% in the experiment on OVCAR-5 ovarian; 25.4% in the experiment with OVCAR-4 ovarian; 3.46% (active) in the experiment on SK-OV-3 ovarian; 8.78% (active) in the experiment with IGROV1 ovarian. In addition, the growth was -1.19% (active) in the experiment with OVCAR-3 ovarian, -4.18% (active) in the experiment on HS 578T breast and 23.8% with NCI/ADR-RES ovarian.

Regarding `CN1CCN(c2ccc(NC3=C(Cl)C(=O)c4ncccc4C3=O)cc2C(F)(F)F)CC1`, the growth with SR leukemia was 9.03% (active); in the experiment on RPMI-8226 leukemia it was -4.52% (active); with OVCAR-5 ovarian, 100%; in the experiment with OVCAR-4 ovarian, -96.8% (active); in the experiment on SK-OV-3 ovarian it was 84.9%; with IGROV1 ovarian it was -37.6% (active). In addition, the growth with OVCAR-3 ovarian is -82.9% (active); in the experiment with HS 578T breast it was 92.9%; in the experiment with NCI/ADR-RES ovarian, 81.9%.

For `COc1ccc2nc(-c3ccc(-c4noc(-c5cc(OC)c(OC)c(OC)c5)n4)cc3)[nH]c2c1`, the growth in the experiment with SR leukemia was 18.9%; in the experiment with OVCAR-8 ovarian, 33.6%; with OVCAR-5 ovarian, 113%; with OVCAR-4 ovarian, -53.4% (active); in the experiment with SK-OV-3 ovarian, 116%; with IGROV1 ovarian it was 110%. The values for the growth in the experiment on OVCAR-3 ovarian, in the experiment with HS 578T breast and in the experiment on NCI/ADR-RES ovarian were 44.8%, 72.6% and 45.3%, respectively.

With `COCCCN1CC(O)=C(c2nc(-c3ccc(C)cc3)cs2)C1=N`, the growth with SR leukemia was 109%; in the experiment with OVCAR-8 ovarian, 95.2%; in the experiment with OVCAR-5 ovarian, 97.6%; with OVCAR-4 ovarian it was 150%; in the experiment with SK-OV-3 ovarian it was 120%; with IGROV1 ovarian, 54.4%. The growth in the experiment on OVCAR-3 ovarian is 112%; in the experiment on HS 578T breast, 102%; in the experiment on NCI/ADR-RES ovarian it was 106%.
